From PubChem BioAssay come the findings set out here.

The nature of assay [1]: small molecules captured by biotinylated probe aFSTL3 – biochemical, small-molecule microarray, fluorescence 635/667, stem cell growth factor project, primary screen (AID 1064).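 Note: measures binding of the biotinylated anti-FSTL3 antibody to printed compounds.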 The conditions noted are these: higher = more signal.
A short description of assay [2]: binders from COS7 lysate, DM2A8 probe, primary screen, torsin A project, cell lysate, small-molecule microarray, fluorescence 635/667 (AID 1065). The conditions noted are these: higher = more signal, COS7 lysate expressing mutant human TOR1A.
Assay [3] is described as follows: small molecules captured by biotinylated probe aFGF2 – biochemical, small-molecule microarray, fluorescence 635/667, stem cell growth factor project, primary screen (AID 1067).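 Note: measures binding of biotinylated aFGF2 protein to printed compounds on slides; z-score merges feature fluorescence and signal-to-noise across triplicate slides.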 To be noted: higher = more signal.
Assay [4] is described as follows: small molecules captured by biotinylated probe aFGF10 – biochemical, small-molecule microarray, fluorescence 635/667, stem cell growth factor project, primary screen (AID 1071).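 Note: score merges 667 nm spot intensity and signal to noise from triplicate slides.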 The conditions noted are these: higher = more signal.
Assay [5] deals with Neurogenic locus notch homolog protein 2 (Homo sapiens) (UniProt Q04721). Nature of the assay: small molecules binding Notch2 protein – biochemical, small-molecule microarray, 635 nm fluorescence, stem cell growth factors, primary screen (AID 1073). To be noted: higher = more signal.
The target of assay [6] is Pro-neuregulin-1, membrane-bound isoform (Homo sapiens) (UniProt Q02297). Nature of the assay: small molecules binding neuregulin-1 protein – biochemical, small-molecule microarray, fluorescence 635/667, psychiatric disease protein project, primary screen (AID 1075).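 Note: score combines 667 nm spot fluorescence with signal to noise.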 To be noted: NRG1 binding, 635 nm fluorescence, higher = more signal.
Assay [7] deals with Neuregulin-1 EGF-like domain. Nature of the assay: small molecules binding NRG1 EGF domain – biochemical, small-molecule microarray, 635 nm fluorescence, primary screen (AID 1081).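 Note: binding of the protein to compounds printed on small-molecule microarray slides.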 The conditions noted are these: higher = more signal.
Assay [8] is described as follows: FRG1 expression reporter modulators in myotubes – cell-based, C2C12 myotubes, firefly/Renilla luciferase, luminescence, FRG1 inhibition for FSHD, primary screen (AID 1084). The conditions noted are these: FRG1 promoter luciferase, higher = more signal, called active from +8 up or from −8 down.
A short description of assay [9]: small molecules captured by biotinylated probe aFST – biochemical, small-molecule microarray, fluorescence 635/667, stem cell growth factor project, primary screen (AID 1086).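 Note: score merges 667 nm fluorescence with signal-to-noise of each printed compound spot.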 To be noted: higher = more signal.
Assay [10] can be described thus: binders of probe aHhip on microarray, primary screen, stem cell growth factor project, biochemical, small-molecule microarray, fluorescence 635/667 (AID 1087).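 Note: score merges spot fluorescence at 667nm with spot signal to noise ratio.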 The conditions noted are these: higher = more signal.
For assay [11], the system named is PRMT1 (protein arginine N-methyltransferase 1). Nature of the assay: small molecules binding arginine methyltransferase PRMT1 – biochemical, small-molecule microarray, 635 nm fluorescence, primary screen (AID 1088).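 Note: binding of Prmt1 protein to compounds spotted on small-molecule microarray slides.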 The conditions noted are these: higher = more signal.
Assay [12] is described as follows: growth effects on S. cerevisiae YJM789 – YJM789 clinical isolate, OD600, 24 h, basal, primary screen (AID 1089).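 Note: growth of clinical yeast isolate S. cerevisiae YJM 789 seeded 1000 cells per well; test concentration not given here.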 To be noted: higher = more signal, called active from +8 up or from −8 down.
Assay [13] in a line: S. pombe growth modifiers, basal conditions – strain 972, OD600, 24 h, no modulator, primary screen (AID 1090).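 Note: basal condition with compound alone and no growth modifier present; test concentration not given here.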 To be noted: S. pombe 972 growth, higher = more signal, called active from +8 up or from −8 down.
Assay [14] in a line: budding yeast growth modifiers under rapamycin – strain BY4716, OD600, 96 h, primary screen (AID 1091). Note: test concentration not given here. To be noted: S. cerevisiae BY4716 + rapamycin, higher = more signal, called active from +8 up or from −8 down.
Assay [15] has as its target Torsin-1A-interacting protein 2 (Homo sapiens) (UniProt Q8NFQ8). Nature of the assay: small molecules binding lysate-expressed LULL1 – cell lysate, human LULL1 lysate, 635/667 nm fluorescence, primary screen (AID 1092).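 Note: probe is lysate of COS7 cells overexpressing human LULL1; score merges per-feature 667 nm fluorescence with signal-to-noise.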 To be noted: small-molecule microarray, hLULL1 lysate binding, 635 nm fluorescence; higher = more signal.
A short description of assay [16]: optical density change of DRC41 E. coli – strain DRC41, OD650, 24 h, E. coli filamentation project, primary screen (AID 1093).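 Note: MC1000 strain lacking acrAB efflux and sulA so SOS filamentation is blocked; test concentration not given here.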 To be noted: E. coli DRC41 growth, higher = more signal, called active from +8 up or from −8 down.
The nature of assay [17]: probe aLefty2 binding to arrayed compounds – biochemical, biotinylated probe, 635/667 nm fluorescence, primary screen (AID 1094).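 Note: score merges spot fluorescence near 667 nm with spot signal-to-noise ratio.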 The conditions noted are these: small-molecule microarray, higher = more signal.
In assay [18] the test system is Noggin (protein binding on small-molecule microarray). Nature of the assay: small molecules binding Noggin protein – biochemical, 635/667 nm fluorescence, primary screen (AID 1095).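 Note: score merges 667 nm feature fluorescence with signal to noise over triplicate slides.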 To be noted: 635 nm fluorescence, higher = more signal.
Assay [19] concerns the target Neurogenic locus notch homolog protein 3 (Homo sapiens) (UniProt Q9UM47). Nature of the assay: small molecules binding NOTCH3 protein – biochemical, 635/667 nm fluorescence, primary screen (AID 1096). The conditions noted are these: small-molecule microarray, 635 nm fluorescence, higher = more signal.
Assay [20] is described as follows: probe aEGFR binding to arrayed compounds – biochemical, biotinylated probe, 635/667 nm fluorescence, primary screen (AID 1097).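 Note: probe is a biotinylated anti-EGFR antibody binding compounds printed on slides; score combines fluorescence near 667 nm and signal to noise of each spot.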 To be noted: small-molecule microarray, higher = more signal.

Activity calls are given as the source filed them.

Chain of Neurogenic locus notch homolog protein 3 (Homo sapiens) (Q9UM47 whole entry, looked up): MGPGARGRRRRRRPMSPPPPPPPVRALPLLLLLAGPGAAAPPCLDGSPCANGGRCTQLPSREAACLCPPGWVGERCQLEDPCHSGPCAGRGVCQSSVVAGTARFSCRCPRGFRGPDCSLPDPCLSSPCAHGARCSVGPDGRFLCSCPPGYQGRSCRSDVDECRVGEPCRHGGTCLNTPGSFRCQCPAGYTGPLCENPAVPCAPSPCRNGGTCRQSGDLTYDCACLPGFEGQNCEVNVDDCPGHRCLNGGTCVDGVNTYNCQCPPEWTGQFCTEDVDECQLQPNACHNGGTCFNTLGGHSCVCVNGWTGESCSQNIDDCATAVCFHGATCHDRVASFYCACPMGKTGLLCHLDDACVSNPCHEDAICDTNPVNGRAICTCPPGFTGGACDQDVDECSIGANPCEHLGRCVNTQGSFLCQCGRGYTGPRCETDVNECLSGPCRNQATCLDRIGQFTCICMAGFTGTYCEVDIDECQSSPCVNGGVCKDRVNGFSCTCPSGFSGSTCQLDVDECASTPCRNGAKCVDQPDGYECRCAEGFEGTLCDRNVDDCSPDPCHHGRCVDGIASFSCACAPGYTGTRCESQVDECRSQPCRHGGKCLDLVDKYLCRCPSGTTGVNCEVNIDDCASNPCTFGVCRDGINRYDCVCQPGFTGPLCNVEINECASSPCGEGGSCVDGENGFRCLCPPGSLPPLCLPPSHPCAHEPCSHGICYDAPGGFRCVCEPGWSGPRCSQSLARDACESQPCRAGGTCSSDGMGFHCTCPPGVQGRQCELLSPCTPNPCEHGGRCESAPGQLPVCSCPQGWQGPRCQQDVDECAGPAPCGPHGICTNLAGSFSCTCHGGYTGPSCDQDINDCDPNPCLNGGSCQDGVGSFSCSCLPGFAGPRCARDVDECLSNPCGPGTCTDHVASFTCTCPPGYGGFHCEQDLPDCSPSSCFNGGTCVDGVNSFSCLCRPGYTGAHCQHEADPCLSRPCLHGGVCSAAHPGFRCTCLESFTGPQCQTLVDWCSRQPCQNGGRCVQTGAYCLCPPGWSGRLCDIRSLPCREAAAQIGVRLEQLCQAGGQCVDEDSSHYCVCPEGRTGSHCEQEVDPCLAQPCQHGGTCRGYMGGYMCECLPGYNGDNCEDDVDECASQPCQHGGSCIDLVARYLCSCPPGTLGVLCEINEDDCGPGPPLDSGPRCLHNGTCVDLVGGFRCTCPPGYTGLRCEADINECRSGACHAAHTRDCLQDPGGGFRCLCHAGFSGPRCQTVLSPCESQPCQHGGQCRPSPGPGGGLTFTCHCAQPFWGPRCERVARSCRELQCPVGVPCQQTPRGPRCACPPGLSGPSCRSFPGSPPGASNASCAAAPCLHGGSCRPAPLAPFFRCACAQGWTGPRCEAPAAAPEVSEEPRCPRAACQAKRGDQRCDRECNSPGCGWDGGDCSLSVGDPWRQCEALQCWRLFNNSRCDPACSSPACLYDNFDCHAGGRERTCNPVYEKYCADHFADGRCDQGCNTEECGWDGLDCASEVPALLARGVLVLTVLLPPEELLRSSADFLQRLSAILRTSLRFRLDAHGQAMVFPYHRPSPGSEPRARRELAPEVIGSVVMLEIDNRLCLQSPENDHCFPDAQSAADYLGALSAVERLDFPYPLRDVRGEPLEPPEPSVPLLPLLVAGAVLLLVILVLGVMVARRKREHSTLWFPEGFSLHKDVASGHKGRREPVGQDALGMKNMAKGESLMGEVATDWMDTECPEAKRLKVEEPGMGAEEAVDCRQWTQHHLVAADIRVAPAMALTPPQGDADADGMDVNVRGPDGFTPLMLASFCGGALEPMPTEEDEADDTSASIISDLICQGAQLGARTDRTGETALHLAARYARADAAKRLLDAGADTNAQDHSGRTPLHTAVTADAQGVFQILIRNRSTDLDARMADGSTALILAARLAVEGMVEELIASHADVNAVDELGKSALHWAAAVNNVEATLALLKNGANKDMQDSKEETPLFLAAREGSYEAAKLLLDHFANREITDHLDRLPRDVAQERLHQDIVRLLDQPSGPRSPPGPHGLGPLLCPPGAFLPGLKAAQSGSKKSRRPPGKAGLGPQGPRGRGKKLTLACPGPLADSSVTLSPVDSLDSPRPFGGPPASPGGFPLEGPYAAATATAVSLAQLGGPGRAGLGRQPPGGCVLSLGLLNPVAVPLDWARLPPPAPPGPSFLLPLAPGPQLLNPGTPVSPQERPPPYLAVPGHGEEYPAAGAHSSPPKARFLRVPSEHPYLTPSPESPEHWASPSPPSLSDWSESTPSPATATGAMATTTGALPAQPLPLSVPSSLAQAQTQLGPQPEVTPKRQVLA
Chain of Neurogenic locus notch homolog protein 2 (Homo sapiens) (Q04721 whole entry, looked up, canonical isoform): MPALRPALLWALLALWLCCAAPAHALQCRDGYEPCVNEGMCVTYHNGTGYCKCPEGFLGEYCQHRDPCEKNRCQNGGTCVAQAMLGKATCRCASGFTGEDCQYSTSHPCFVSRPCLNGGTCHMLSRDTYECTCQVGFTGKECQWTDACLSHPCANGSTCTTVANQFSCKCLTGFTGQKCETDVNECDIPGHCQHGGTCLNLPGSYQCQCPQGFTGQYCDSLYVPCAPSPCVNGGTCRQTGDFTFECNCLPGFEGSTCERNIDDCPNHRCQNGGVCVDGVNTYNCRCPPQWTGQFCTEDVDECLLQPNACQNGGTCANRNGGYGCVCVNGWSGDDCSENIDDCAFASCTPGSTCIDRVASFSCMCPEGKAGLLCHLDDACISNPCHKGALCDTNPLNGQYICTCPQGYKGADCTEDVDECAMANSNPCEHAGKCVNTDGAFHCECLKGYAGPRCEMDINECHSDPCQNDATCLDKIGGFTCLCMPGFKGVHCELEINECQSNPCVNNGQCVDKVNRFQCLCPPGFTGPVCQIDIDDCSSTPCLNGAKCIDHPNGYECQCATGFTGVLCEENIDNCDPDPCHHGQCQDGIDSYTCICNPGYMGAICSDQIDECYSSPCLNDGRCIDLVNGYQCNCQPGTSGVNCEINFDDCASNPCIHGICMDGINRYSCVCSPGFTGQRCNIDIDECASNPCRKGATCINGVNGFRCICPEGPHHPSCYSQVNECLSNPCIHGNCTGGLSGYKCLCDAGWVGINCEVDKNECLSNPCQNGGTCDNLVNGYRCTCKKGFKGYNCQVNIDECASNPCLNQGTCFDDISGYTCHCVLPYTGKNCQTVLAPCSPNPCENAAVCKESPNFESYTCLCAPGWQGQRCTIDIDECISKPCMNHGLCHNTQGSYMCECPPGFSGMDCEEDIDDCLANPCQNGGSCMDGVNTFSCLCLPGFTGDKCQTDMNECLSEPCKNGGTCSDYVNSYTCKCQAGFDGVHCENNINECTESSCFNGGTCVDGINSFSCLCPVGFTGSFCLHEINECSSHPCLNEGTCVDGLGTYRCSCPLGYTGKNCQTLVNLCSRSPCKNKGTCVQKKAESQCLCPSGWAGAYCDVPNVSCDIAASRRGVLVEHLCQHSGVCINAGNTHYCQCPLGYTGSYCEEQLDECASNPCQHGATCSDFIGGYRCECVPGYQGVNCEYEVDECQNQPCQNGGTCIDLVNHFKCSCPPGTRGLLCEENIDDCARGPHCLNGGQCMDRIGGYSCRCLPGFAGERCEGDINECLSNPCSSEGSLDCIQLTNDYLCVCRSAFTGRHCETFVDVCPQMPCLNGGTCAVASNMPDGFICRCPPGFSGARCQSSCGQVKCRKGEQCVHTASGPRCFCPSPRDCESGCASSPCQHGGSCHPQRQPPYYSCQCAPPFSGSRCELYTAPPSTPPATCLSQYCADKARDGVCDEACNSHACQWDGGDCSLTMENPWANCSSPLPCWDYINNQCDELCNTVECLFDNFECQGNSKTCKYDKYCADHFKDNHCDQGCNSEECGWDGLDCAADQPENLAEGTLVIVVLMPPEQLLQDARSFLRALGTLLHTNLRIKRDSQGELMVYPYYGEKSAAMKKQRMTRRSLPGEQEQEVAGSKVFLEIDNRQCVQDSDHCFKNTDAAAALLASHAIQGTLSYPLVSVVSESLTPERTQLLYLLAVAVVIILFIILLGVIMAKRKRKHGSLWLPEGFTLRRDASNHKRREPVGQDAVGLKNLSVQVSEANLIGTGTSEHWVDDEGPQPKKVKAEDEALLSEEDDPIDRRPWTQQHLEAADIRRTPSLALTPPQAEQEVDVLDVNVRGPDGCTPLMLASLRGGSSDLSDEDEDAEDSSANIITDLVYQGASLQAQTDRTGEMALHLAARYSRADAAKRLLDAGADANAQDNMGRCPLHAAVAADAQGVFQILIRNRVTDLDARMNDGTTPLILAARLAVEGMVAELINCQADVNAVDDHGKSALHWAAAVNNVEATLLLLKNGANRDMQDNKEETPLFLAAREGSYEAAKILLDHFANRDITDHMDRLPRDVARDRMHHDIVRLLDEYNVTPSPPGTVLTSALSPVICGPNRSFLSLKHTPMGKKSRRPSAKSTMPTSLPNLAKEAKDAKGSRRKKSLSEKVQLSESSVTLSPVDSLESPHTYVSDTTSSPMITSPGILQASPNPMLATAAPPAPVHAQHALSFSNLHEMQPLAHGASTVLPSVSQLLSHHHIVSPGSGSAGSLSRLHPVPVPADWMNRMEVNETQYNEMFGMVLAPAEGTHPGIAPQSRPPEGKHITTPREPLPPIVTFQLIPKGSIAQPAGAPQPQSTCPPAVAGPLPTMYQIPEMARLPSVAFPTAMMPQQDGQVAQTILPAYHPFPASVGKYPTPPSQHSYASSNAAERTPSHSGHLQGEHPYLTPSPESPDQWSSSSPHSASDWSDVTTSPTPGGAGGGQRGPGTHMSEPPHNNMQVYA

With `CCOC(=O)[C@H]1C/C=C/C[C@H](C(=O)OCC)C(=O)O[C@H]2[C@@H](OC)O[C@H](CO)[C@@H](OC(=O)Nc3ccc(OC)cc3)[C@@H]2OC1=O`, the composite z-score in assay [1] is -0.0119; in assay [2], 0.753; in assay [3], 0.0386; in assay [4], 0.803; in assay [5], 1.16; in assay [6] it was 0.309. For the same compound, the composite z-score in [7] stood at 0.94; in assay [9], 0.363; in [10], 0.675; in assay [11], 1.49; in assay [15], 2.03; in [17], 0.217. The composite z-score is 0.713 in [18], 1.09 in assay [19] and -0.0737 in assay [20]. Moreover, the z-score in [8] is 2.18 (inactive); in assay [12] it was 1.04 (inactive); in [13] it was -0.0368 (inactive); in assay [14], 3.56 (inactive); in [16] it was 1.3 (inactive).

For `COc1ccc(C(O)C2C=CC3C(=O)N(C)C(=O)C3N2N2CCCCC2)cc1` (stereo not given), the composite z-score in assay [1] was -0.162; in [2], 1.42; in assay [3], 0.213; in [4], 1; in [5], 1.65; in assay [6], 1.61. For the same compound, the composite z-score was 1.38 in assay [7]; 0.201 in assay [9]; -0.283 in assay [10]; 0.973 in assay [11]; 2.83 in [15]; 0.311 in assay [17]. In addition, the composite z-score came to 0.158 in [18], 0.871 in assay [19] and 0.0961 in [20]. Also, the z-score in [8] is 1.51 (inactive); in assay [12], -0.186 (inactive); in [13] it was -0.275 (inactive); in assay [14], -0.0667 (inactive); in [16], -0.454 (inactive).

Consider `O=C(CCCCCCC(=O)Nc1ccccc1)N/N=C/c1ccccc1`, for which the composite z-score in assay [1] was -0.199; in assay [2] it was 0.0786; in [3] it was -0.141; in assay [4] it was 0.0493; in assay [5] it was -0.252; in [6], -0.384. Besides, the composite z-score is -0.147 in assay [7]; -0.0659 in [9]; 0.0373 in assay [10]; -0.998 in assay [11]; -0.743 in assay [15]; -0.105 in [17]. For the same compound, the composite z-score in assay [18] was -0.361; in [19], -0.783; in [20] it was -0.117. The z-score was 0.0691 (inactive) in [8]; 0.507 (inactive) in assay [12]; 0.0263 (inactive) in [13]; 1.06 (inactive) in assay [14]; 0.195 (inactive) in [16].

For the compound `CC[C@@H]1[C@H]2C3C(=O)N(CC)C(=O)C3CC(=O)[C@H]2[C@H](c2ccc(C)cc2)N1S(=O)(=O)c1ccc(C)cc1` (stereo not given in full), the composite z-score in assay [1] was -0.0209; in assay [2] it was 0.172; in assay [3] it was -0.0878; in [4], 0.457; in assay [5], 1.44; in [6], 0.519. For the same compound, the composite z-score is 0.57 in [7]; 0.84 in assay [9]; -0.0296 in assay [10]; 1.09 in [11]; 2.75 in assay [15]; -0.203 in assay [17]. Moreover, the results for the composite z-score in assay [18], in [19] and in assay [20] were 0.712, 1.12 and -0.0353, respectively. For the same compound, the z-score was -0.319 (inactive) in assay [8]; 0.0287 (inactive) in assay [12]; 1.15 (inactive) in assay [13]; 1.6 (inactive) in assay [14]; -0.243 (inactive) in [16].

Regarding `O=C1O[C@@H](c2ccccc2)[C@@H](c2ccccc2)N2[C@@H](c3ccccc3OCCO)[C@]3(C(=O)Nc4ccccc43)[C@@H](C(=O)NC[C@H](O)c3ccccc3)[C@H]12`, the composite z-score in assay [1] is 0.421; in assay [2] it was 0.98; in assay [3], -0.0937; in assay [4], 0.0718; in assay [5], -0.843; in assay [6], 0.551. The composite z-score in assay [7] was 1.2; in assay [9] it was -0.127; in assay [10], -0.226; in assay [11] it was 1.4; in assay [15], 2.69; in [17], -0.139. The composite z-score in [18] was -0.84; in [19], -0.359; in assay [20] it was -0.207. Further, the z-score in assay [8] is -2.8 (inactive); in assay [12] it was 2.62 (inactive); in assay [13], 1.68 (inactive); in assay [14], 5.71 (inactive); in [16], -0.467 (inactive).
